In PubChem BioAssay (NCATS):
Records with an inconclusive call do not appear. Active and inactive are the calls of the source. Calls come from the whole dose curve; as a rule, active = well fitted inhibition curve with a large enough effect; inconclusive = small, poorly fitted or top-dose-only effect, or effect the other way; inactive = no such curve, though single readings can be large or run the other way.

assay: High Content Imaging Cell-Based qHTS for Inhibitors of the mTORC1 Signaling Pathway in MEF Cells (AID 2667); conditions: series mostly up to 38.3 µM; activity change, negative = inhibition: at the top concentration;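 note: Tsc2-/- p53-/- MEFs stably re-expressing wild-type Tsc2 exposed 24 h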
From the text: NIH Molecular Libraries Probe Production Centers Network [MLPCN]
NIH Chemical Genomics Center [NCGC]
Assay Submitter (PI): Blenis, John; Hoffman, Greg; Harvard University
NCGC Assay Overview: The mammalian target of rapamycin (mTOR) is an intracellular serine/threonine kinase Aberrant regulation of mTOR signaling plays a causative role in a number of human diseases, including cancer, benign tumors such as lymphangioleiomyomatosis (LAM) and Tuberous Sclerosis Complex (TSC), and metabolic diseases such as diabetes and obesity. This project aims to identify inhibitors of ribosomal protein S6 (rpS6) phosphorylation. The phosphorylation of rpS6 is a key event downstream of mTOR activation. The assay uses a phospho-specific antibody of phospho-rpS6 to detect inhibitors of mTOR activation. Mutations in the Tsc1 and Tsc2 genes are the underlying genetic lesions responsible for TSC, causing constitutive activation of the mTORC1 pathway and leading to profound effects on cell metabolism. Aberrant metabolism in cancer has recently received significant attention as a target to develop therapeutic agents in the treatment of cancer.1 As Tsc2-/- cells have lost the ability to respond to energy and growth factor deprivation, these cells are unable to properly down regulate cellular biosynthetic processes in response to metabolic stress, and are thus extremely sensitive to glucose deprivation-induced death.2 A central goal of this project is to explore the unique cell survival and metabolic properties of cells with Tsc1 or Tsc2 by screening for compounds that selectively target the Tsc2-/- MEFs by screening both Tsc2-/- and WT MEF cell lines. We hope to better understand these aspects of TSC physiology in order to exploit them for therapeutic benefit.
NCGC IN Cell Assay Protocol:
For quantitative high throughput analysis of mTORC1 signaling, we developed a cell-based assay for immuno-fluorescence based detection of rpS6 phosphorylation on the Acumen Explorer that will be used a platform for the primary small molecule screen. Mouse embryonic fibroblasts (MEFs) are cultured in 1536-well plates using DMEM + 10% FBS. Twenty-four hrs after plating, test compounds (solubilized in DMSO) are delivered and incubated with the cells for 24 hrs at 37 degree Celsius. Following the incubation, media with compound is aspirated and the cells are fixed in 4% paraformaldehyde (PFA) containing PBS + 0.2% TX-100. Next, PFA is aspirated, cells are washed two times with PBS plus 0.2% TX-100 and the cells are blocked for 1 hr at room temperature (blocking buffer: LiCOR Blocking Buffer plus 0.2% TX-100). This is followed by aspiration and staining with Alexa-488 conjugated-phospho-rpS6 Ser235/236 antibody for 2 hours at room temperature (Cell Signaling Technology # 4803, 1:50 dilution in blocking buffer). Cells are washed two times with PBS plus 0.2% TX-100, and stained with 10 uM propidium iodide (PI) for 20-25 minutes for cell number measurement (1:500 dilution of Hoescht staining is also added for IN Cell imaging). Active wells which are selected (based on Acumen results) are imaged on the IN Cell 1000 (GE Healthcare) using the D360/40X and HQ480/40X excitation filters for the Hoechst and Alexa-488 cytoplasmic stains, respectively. The fluorescence emission filters used were HQ460/40M and HQ535/50M for the Hoechst and Alexa-488 cytoplasmic stains, respectively. The normalized phospho-S6 staining is calculated as the ratio of […] for the single concentration rapamycin control ([…] nM) and DMSO columns. […] Inhibition of the pathway is defined based on the normalized phospho-S6 intensity in rapamycin treated cells. Each treatment is reported as the % positive cells in the well, where thresholds are defined by selecting wells with the highest and lowest signal and differentiating between the % non-active and % active populations. […]

SMILES	activity change, negative = inhibition
Cc1ccccc1/C=C/C1=NCCN1	-100% (inactive)
CCCCCCCCCC[Si](C)(C)CCC(=O)NC(Cc1ccc(C)cc1)c1ccccc1 (stereo not given)	-100% (inactive)
CC1=C(C(=O)O)N2C(=O)[C@@H](NC(=O)C(N)C3=CCC=CC3)[C@H]2SC1 (stereo not given in full)	-100% (inactive)
O=C(c1ccc2c(c1)OCCO2)N1CCCCC1	-100% (inactive)
COc1cc(CNC(=O)CCCCCCC(C)C)ccc1O	-100% (inactive)
Clc1nccc2c1ccc1ccccc12	-100% (inactive)
CN(C)C(=O)/N=N/C(=O)N(C)C	-100% (inactive)
NC(Cc1cccc(-c2ccccc2CP(=O)(O)O)c1)C(=O)O (stereo not given)	-100% (inactive)
CCCc1c(OCCCOc2ccc(OCC(=O)O)cc2)ccc(C(C)=O)c1O	-100% (inactive)
O=C(O)C1CCCNC1 (stereo not given)	-100% (inactive)
NC1(C(=O)O)CCc2cc(C(=O)O)ccc21 (stereo not given)	-100% (inactive)
NCC(O)c1ccc(O)c(O)c1 (stereo not given)	-100% (inactive)
CC1CCN(CC[C@H]2CCCN2S(=O)(=O)c2cccc(O)c2)CC1	-100% (inactive)
CC1=C(/C=C/C(C)=C/C=C/C(C)=C\C(=O)O)C(C)(C)CCC1	15.6% (inactive)
O=C(O)c1ccccc1Nc1ccccc1	-100% (inactive)
N[C@H](C(=O)O)[C@H](Cc1ccccc1)C(=O)O	-100% (inactive)
Nc1nc2c(cnn2CCc2ccccc2)c2nc(-c3ccco3)nn12	-100% (inactive)
CCn1c(=O)[nH]c2cc(Cl)c(Cl)cc21	-100% (inactive)
Nc1ccc(-c2ccc3ccccc3n2)cc1	-100% (inactive)
O=c1[nH]c(=S)[nH]c(-c2ccccc2)c1Cc1c(O)ccc2ccccc12	-100% (inactive)

SMILES	activity change, negative = inhibition
NC(N)=NC(N)=Nc1cccc(Cl)c1	-100% (inactive)
CNCCNS(=O)(=O)c1cccc2cnccc12	-100% (inactive)
O=[N+]([O-])c1cccc2c(Br)[nH]nc12	-100% (inactive)
CN(CC[C@@H](Oc1ccc(C(F)(F)F)cc1)c1ccccc1)CC(=O)O	-100% (inactive)
NC/C=C\C(=O)O	-100% (inactive)
O=C(O)C1=CC(=C(c2ccc(O)c(C(=O)O)c2)c2ccc(O)c(C(=O)O)c2)C=CC1=O	-100% (inactive)
Oc1cc2c(cc1O)C(c1ccccc1)CNCC2 (stereo not given)	-100% (inactive)
C=CC1(C)CC(=O)C2(O)C(C)(O1)C(OC(C)=O)C(O)C1C(C)(C)CCC(O)C12C (stereo not given)	-100% (inactive)
Cn1c(=O)c2c(nc(/C=C/c3cccc(Cl)c3)n2C)n(C)c1=O	-100% (inactive)
CCSC(=N)N	-100% (inactive)
CCCn1c(=O)c(C)cn2nc(N)nc12	-100% (inactive)
N[C@@H](CS(=O)O)C(=O)O	-100% (inactive)
Cn1cc(C(F)(F)F)nc1-c1ccc(OCC(O)CNCCOc2ccc(O)c(C(N)=O)c2)cc1 (stereo not given)	-100% (inactive)
C=CCn1c(=O)c2c(nc(-c3ccc(S(=O)(=O)O)cc3)n2C)n(C)c1=O	-100% (inactive)
O=C(O)/C=C/c1cnc[nH]1	-100% (inactive)
CCN(c1nc(N)c(C(=O)N=C(N)N)nc1Cl)C(C)C	-100% (inactive)
Cc1cccc(C2CN(C)CCc3c2cc(O)c(O)c3Cl)c1 (stereo not given)	-100% (inactive)
COC(=O)C1=C(C)NC(C)=C([N+](=O)[O-])C1c1ccccc1C(F)(F)F (stereo not given)	-100% (inactive)
c1ccc2nc(C3=NCCN3)ccc2c1	-100% (inactive)
CC(C)NCC(O)COc1ccc(CC(N)=O)cc1 (stereo not given)	-100% (inactive)
